Results filed as inconclusive are left out. A structure can be active in one record and inactive in another. The source made the active and inactive calls. Rule for the calls: active = hit-call score of the fitted dose curve at least 0.9, where 1 is the maximum; inconclusive = response in the unintended direction; inactive = score below 0.9.
Target: Cellular tumor antigen p53 (Homo sapiens) (UniProt P04637)
Experiment: TOX21_p53_BLA_p5_ratio: Tox21 HCT-116 p53 Agonism Beta-lactamase Assay, Ratio, Phase 5 (AID 2283599)
Text: TOX21_p53_BLA_p5 is a cell-based, single-readout assay that uses HCT116, a human intestinal cell line, […] in a 1536-well plate.TOX21_p53_BLA_p5_ratio is an assay readout measuring reporter gene via receptor activity and designed using inducible reporter (beta lactamase induction) detected with GAL4 b-lactamase reporter gene. The signal is derived from the ratio of cleaved (ch2) to uncleaved (ch1) reporter gene substrate used as the measure of target activity.Data from the assay component TOX21_p53_BLA_p5_ratio was analyzed into 1 assay endpoint. This assay endpoint, TOX21_p53_BLA_p5_ratio, was analyzed in the positive analysis fitting direction relative to DMSO as the negative control and baseline of activity. Using a type of inducible reporter, gain-of-signal activity can be used to understand changes in the reporter gene as they relate to the gene TP53. Furthermore, this assay endpoint can be referred to as a primary readout, because this assay has produced multiple assay endpoints and this ratio serves a reporter gene function to understand target activity. To generalize the intended target to other relatable targets, this assay endpoint is annotated to the DNA binding intended target family, where the subfamily is tumor suppressor.
Thawing Method: Place 14 mL of pre-warmed thaw medium into a 15 mL of conical tub. Remove the vial of cells to be thawed from liquid nitrogen and thaw rapidly by placing at 37C in a water bath with gentle agitation for 1-2 minutes. Decontaminate the vial by wiping with 70% ethanol before opening in a biological safety cabinet. Transfer the vial contents drop-wise into 14 mL of thaw medium in a sterile 15-mL conical tub. Centrifuge cells at 900 rpm for 4 minutes and resuspend in thaw medium. Transfer contents to the T75 tissue culture flask containing Thaw Medium and place flask in a humidified 37C/5% CO2 incubator. Switch to growth medium at first passage.Propagation Method: Aspirate medium, rinse once in DPBS, add 0.25% Trypsin/EDTA and swirl to coat the cell evenly. Add an equal volume of Growth Medium to inactivate Trypsin after 2-3 minutes incubation at 37C. Centrifuge cells at 900 rpm for 4 minutes and resuspend in growth medium. Cell should be passage or fed at least twice a week.Assay Protocol: Harvest cells from culture in growth medium and resuspend in assay medium. 2.2 Dispense 4000 cells/5 uL/well into 1536-well black/clear bottom plates using a Multidrop dispenser. After the cells were incubated at 37C for 5 hours, 23 nL of compounds dissolved in DMSO were transferred to the assay plate by a PinTool resulting in a 217-fold dilution. Incubate the plates for 16 hours at 37C, 5% CO2. Add 1 uL of 6X LiveBLAzer FRET B/G (CCF4-AM) Substrate Mixture to each well using a BioRAPTR dispenser and incubate the plates at room temperature for 2 hours. Measure fluorescence intensity at 460 and 530 nm emission and 405 nm excitation by an Envision detector. Data is expressed as the ratio of 460nm/530nm emissions. Add 4 uL of Cell-titer Glo to each well using BioRAPTR and incubate the plates at room temperature for 2 hours. Measure fluorescence intensity by a VewLux plate reader.

Chain of Cellular tumor antigen p53 (Homo sapiens) (P04637 whole entry, looked up): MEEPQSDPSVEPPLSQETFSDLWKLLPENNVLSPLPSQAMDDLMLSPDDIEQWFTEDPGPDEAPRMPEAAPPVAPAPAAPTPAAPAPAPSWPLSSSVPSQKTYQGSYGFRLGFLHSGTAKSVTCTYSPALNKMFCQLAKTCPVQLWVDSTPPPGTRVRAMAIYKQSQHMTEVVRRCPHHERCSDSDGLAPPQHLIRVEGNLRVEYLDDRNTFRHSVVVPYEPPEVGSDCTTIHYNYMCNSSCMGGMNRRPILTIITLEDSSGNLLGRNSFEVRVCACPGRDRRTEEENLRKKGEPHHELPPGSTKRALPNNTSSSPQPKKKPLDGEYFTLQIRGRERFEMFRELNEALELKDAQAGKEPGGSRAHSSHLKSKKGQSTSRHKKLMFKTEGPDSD

SMILES | outcome | AC50
CC(=O)c1cccnc1 | inactive | –
CC(=O)c1ccc2ccccc2c1 | inactive | –
c1ccc(OCCOc2ccccc2)cc1 | inactive | –
ClCCOCCOCCCl | inactive | –
[Na+] | inactive | –
O=S1(=O)CC(Cl)(Cl)C(Cl)(Cl)C1 | – | 39.4 µM (active)
c1ccc2scnc2c1 | inactive | –
CCCCCCCCCC(=O)OCC | inactive | –
CCCCCC1C(=O)CCC1CC(=O)OC (stereo not given) | inactive | –
CC(CCO)CC(C)(C)C (stereo not given) | inactive | –
CC(O)COCC(C)O (stereo not given) | inactive | –
COc1ccccc1O | inactive | –
CCCCCC1CCC(=O)O1 (stereo not given) | inactive | –
CN(C)CCCNCCCN(C)C | inactive | –
CC(C)CCCC(C)(C)O | inactive | –
CN1CCc2cccc3c2[C@H]1Cc1ccc(O)c(O)c1-3 | inactive | 86.8 µM (active)
CCc1cccc(O)c1 | inactive | –
NC(=O)c1cccnc1 | inactive | –
CC1(C)CC(N)CC(C)(CN)C1 (stereo not given) | inactive | –
CCCCC(CC)COCCO (stereo not given) | inactive | –

SMILES | outcome | AC50
CC(C)Cc1ccc(C(C)C(=O)O)cc1 (stereo not given) | inactive | –
CCCCCCCCCCCCCC(=O)OCC | inactive | –
CC(C)COC(=O)c1ccccc1O | inactive | –
CC1=CCC(C(C)(C)O)CC1 (stereo not given) | inactive | –
C=CC(C)(CCC=C(C)C)OC(=O)CC (stereo not given) | inactive | –
CC1=CCC(=C(C)C)CC1 | inactive | –
CCCCC1CCCCC(=O)O1 (stereo not given) | inactive | –
C=C(C)CCCC(C)CCO (stereo not given) | inactive | –
Cc1cccc(O)c1 | inactive | –
Cc1ccc(C(C)(C)O)cc1 | inactive | –
COc1ccc2[nH]cc(CCNC(C)=O)c2c1 | inactive | –
CCC(C)COC(=O)CC(C)C (stereo not given) | inactive | –
CCCCCCCCCCCCOCCOS(=O)(=O)O | inactive | –
CC/C=C\CCOC(C)OCC (stereo not given) | inactive | –
CC(=O)OC/C=C(C)/C=C/C=C(C)/C=C/C1=C(C)CCCC1(C)C | inactive | –
CC/C=C\C#N | inactive | –
CCCCCCCCCOS(=O)(=O)O | inactive | –
O=S1(=O)CC=CC1 | inactive | –
CCC(=O)OC(C)(C)C1CC=C(C)CC1 (stereo not given) | inactive | –

Reference: PubChem BioAssay (EPA / NIEHS)
